Outcome and Potency data for 14 compounds are collected here from PubChem BioAssay (NCATS).

Records with an inconclusive call do not appear. The source made the active and inactive calls. Calls follow the shape of the dose curve; as a rule, active = well fitted inhibition curve with a large enough effect; inconclusive = small, poorly fitted or top-dose-only effect; inactive = flat fitted curve, though single readings scatter.

Test in all cases: qHTS profiling for inhibitors of Plasmodium falciparum proliferation (AID 504749); also: nearly all actives have a fitted effect of over 60% in size
Details in all cases: P. falciparum in erythrocytes, SYBR Green DNA, 72 h; series mostly up to 28.7 µM
In general terms: In qHTS, concentration-response curves come from the screen itself.

The test system of test [1] is CP315. An outline of the steps:
(§1)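 Infected RBCs, 0.3% parasitemia/2.5% Hct final; cpd 72 h, 37 C, 5% CO2; lysis buffer with saponin/triton/SYBR Green I, o/n RT dark; FI 485/535; norm. to artemisinin (0.29 uM) and DMSO.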

Test [2] has as its system CP325. An outline of the steps: as §1
Test [3] deals with CP329. An outline of the steps:
as §1

The subject of test [4] is CP335. An outline of the steps: as §1
Test [5] concerns DFO2036. An outline of the steps: as §1
Test [6] relates to DIV14. The essentials:
as §1

The subject of test [7] is DIV17. The essentials: as §1
Test [8] concerns DIV30. An outline of the steps:
as §1

Test [9] has as its system Dd2. The essentials: as §1
In test [10] the test system is ECU. The essentials:
as §1

The test system of test [11] is FAB9. The essentials:
as §1

In test [12] the test system is GB4. The essentials: as §1
The subject of test [13] is HB3. An outline of the steps: as §1
Test [14] concerns ICS. The essentials:
as §1

Test [15] relates to JCK. An outline of the steps:
as §1

For test [16], the system named is N140. The essentials: as §1
Test [17] concerns P93_24. An outline of the steps: as §1
Test [18] deals with P94_40. The essentials:
as §1

For test [19], the system named is PAD. An outline of the steps: as §1
In test [20] the test system is PC15. The essentials:
as §1
Potency is read from the fitted curve at half-maximal effect.

In the case of `Cc1cccc(Nc2ccccc2C(=O)O)c1C`, the result in test [1], in [2], in test [3] and in test [8] was inactive. In addition, the Potency entry in test [4], in test [5], in [6], in test [7], in [9] and in test [10] was “inactive” in each case. In addition, the Potency result in test [11], in test [12], in test [13], in test [14], in test [15] and in test [16] was “inactive” in each case. Also, the Potency result in [17], in test [18], in test [19] and in [20] was “inactive” each time.

Take `NC(N)=NCCN1CCCCCCC1`: the compound was classed as inactive in test [1], in test [2], in test [3] and in test [8]. Also, the Potency result in test [4], in test [5], in [6], in [7], in test [9] and in test [10] was “inactive” each time. Further, the Potency result in test [11], in [12], in [13], in [14], in test [15] and in [16] was “inactive” in each case. Besides, the Potency result in [17], in [18], in test [19] and in test [20] was “inactive” each time.

As to `CN(C(=O)c1c(O)c2ccccc2n(C)c1=O)c1ccccc1`, the outcome in test [1], in test [2], in [3] and in [8] was inactive. Besides, the Potency entry in test [4], in [5], in test [6], in [7], in [9] and in test [10] was “inactive” in each case. The Potency result in test [11], in test [12], in [13], in [14], in test [15] and in test [16] was “inactive” throughout. Also, the Potency result in test [17], in [18], in test [19] and in test [20] was “inactive” in each case.

With `OCC(O)CS` (stereo not given), the outcome in [1], in test [2], in test [3] and in test [8] was inactive. For the same compound, the Potency entry in test [4], in test [5], in [6], in test [7], in [9] and in test [10] was “inactive” throughout. For the same compound, the Potency result in test [11], in test [12], in test [13], in [14], in test [15] and in [16] was “inactive” throughout. Besides, the Potency entry in [17], in [18], in test [19] and in test [20] was “inactive” throughout.

`CNCc1ccccc1`: the compound was called inactive in test [1], in test [2], in [3] and in test [8]. The Potency result in test [4], in test [5], in [6], in test [7], in [9] and in [10] was “inactive” throughout. Besides, the Potency entry in test [11], in test [12], in test [13], in test [14], in test [15] and in test [16] was “inactive” throughout. Besides, the Potency result in test [17], in [18], in test [19] and in test [20] was “inactive” each time.

Consider `Cc1cc(C)nc(NS(=O)(=O)c2ccc(N)cc2)n1`, for which the call in test [1], in [2], in test [3] and in [8] was inactive. The Potency result in test [4], in test [5], in [6], in test [7], in test [9] and in [10] was “inactive” each time. In addition, the Potency entry in test [11], in [12], in [13], in [14], in test [15] and in [16] was “inactive” in each case. In addition, the Potency entry in test [17], in test [18], in test [19] and in [20] was “inactive” throughout.

In the case of `CC(C)(C)C(=O)OCOC(=O)[C@@H]1N2C(=O)[C@@H](NC(=O)[C@H](N)c3ccccc3)[C@H]2SC1(C)C`, the call in test [1], in test [2], in test [3] and in [8] was inactive. In addition, the Potency entry in [4], in test [5], in test [6], in test [7], in test [9] and in test [10] was “inactive” throughout. Besides, the Potency entry in [11], in test [12], in test [13], in test [14], in [15] and in test [16] was “inactive” throughout. Besides, the Potency entry in test [17], in [18], in test [19] and in test [20] was “inactive” throughout.

For `CCN(CC)C(=O)c1cccc(C)c1`, the outcome in test [1], in test [2], in [3] and in test [8] was inactive. Moreover, the Potency result in test [4], in [5], in [6], in test [7], in [9] and in test [10] was “inactive” in each case. Besides, the Potency result in test [11], in test [12], in [13], in test [14], in test [15] and in test [16] was “inactive” throughout. In addition, the Potency entry in test [17], in test [18], in test [19] and in [20] was “inactive” in each case.

Turning to `CC1CCc2cc(F)cc3c(=O)c(C(=O)O)cn1c23` (stereo not given), the outcome in test [1], in test [2], in test [3] and in [8] was inactive. In addition, the Potency entry in test [4], in [5], in test [6], in test [7], in test [9] and in test [10] was “inactive” in each case. Besides, the Potency entry in test [11], in [12], in test [13], in test [14], in test [15] and in test [16] was “inactive” throughout. The Potency entry in [17], in [18], in [19] and in test [20] was “inactive” in each case.

With `C[N+](C)(C)CC[N+]1(C)Cc2c(Cl)c(Cl)c(Cl)c(Cl)c2C1`, the compound was classed as inactive in test [1], in test [2], in [3] and in [8]. For the same compound, the Potency entry in test [4], in [5], in test [6], in test [7], in [9] and in test [10] was “inactive” each time. Further, the Potency entry in test [11], in test [12], in [13], in [14], in test [15] and in test [16] was “inactive” in each case. Besides, the Potency entry in test [17], in test [18], in test [19] and in [20] was “inactive” throughout.

Consider `CC(=O)NCc1c(I)c(NC(C)=O)c(I)c(C(=O)O)c1I`, for which the result in [1], in [2], in test [3] and in test [8] was inactive. Besides, the Potency result in [4], in test [5], in test [6], in [7], in test [9] and in test [10] was “inactive” in each case. Besides, the Potency entry in test [11], in test [12], in test [13], in [14], in [16] and in test [17] was “inactive” in each case. For the same compound, the Potency result in test [18], in [19] and in [20] was “inactive” in each case. Further, in test [15], the Potency is 11.2 µM (active).

For `CCN(CC)S(=O)(=O)c1ccc(C(=O)O)cc1`, the compound was called inactive in test [1], in [2], in test [3] and in test [8]. The Potency result in test [4], in [5], in [6], in test [7], in test [9] and in [10] was “inactive” each time. In addition, the Potency result in test [11], in test [12], in test [13], in [14], in test [15] and in test [16] was “inactive” in each case. The Potency entry in test [17], in test [18], in test [19] and in test [20] was “inactive” throughout.

As for `CC(O)CCCCn1c(=O)c2c(ncn2C)n(C)c1=O` (stereo not given), the compound was called inactive in test [1], in test [2], in [3] and in [8]. Further, the Potency result in test [4], in test [5], in test [6], in test [7], in test [9] and in test [10] was “inactive” in each case. In addition, the Potency result in test [11], in [12], in [13], in test [14], in test [15] and in test [16] was “inactive” throughout. Besides, the Potency result in test [17], in [18], in test [19] and in test [20] was “inactive” each time.

`O=C1c2cccc(O)c2C(=O)c2c(O)cccc21`: the call in test [1], in test [2], in test [3] and in test [8] was inactive. In addition, the Potency result in [4], in test [5], in test [6], in test [7], in test [9] and in [10] was “inactive” in each case. The Potency entry in test [11], in [12], in [13], in test [14], in test [15] and in test [16] was “inactive” each time. In addition, the Potency result in [17], in test [18], in test [19] and in [20] was “inactive” each time.
